# The campaign covered roughly 310,000 compounds. About 11,000 (3.5%) were called active. Not shown: some 4% with an inconclusive outcome. This is one part of a sample in which actives are shown more often than they occur. Calls follow the shape of the dose curve; as a rule, active = well fitted inhibition curve with a large enough effect; inconclusive = small, poorly fitted or top-dose-only effect, or another doubt; inactive = no such curve, though single readings can be large or run the other way. A structure can be active in one record and inactive in another.
# Molecular target: 4'-phosphopantetheinyl transferase ffp (Bacillus subtilis) (UniProt Q9F4F7)
# Experiment: qHTS Assay for Inhibitors of Bacillus subtilis Sfp phosphopantetheinyl transferase (PPTase);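 also: the enzyme is Sfp with the accession as filed and its product quenches rhodamine fluorescence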;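 as to largest response in the series, negative = inhibition: 0% = enzyme reaction without inhibitor and -100% = no enzyme wells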
# Details: Biochemical Sfp PPTase activity
# From the text: Assay Submitter: Michael Burkart, University of California, San Diego
# Screening Center PI: Austin, C.P.
# Screening Center: NIH Chemical Genomics Center [NCGC]
# The covalent attachment of a phosphopantetheinyl (4'-PP) arm to a variety of synthases and other proteins is a key posttranslational protein modification. The 4'-PP is installed on the proteins post-translationally from coenzyme A (CoA) on a conserved serine residue by action of phosphopantetheinyl transferase (PPTase) enzymes. Phosphopantetheinylation is essential for synthase activity, and removal of the PPTase gene precludes natural product synthesis in microorganisms, or in the case of fatty acid biosynthesis, renders the organism unviable. PPTase enzymes belong to a distinct structural superfamily. Within bacteria, these enzymes are grouped into two classes based upon primary structure, the AcpS-Type and Sfp-Type PPTases.
# Sfp-type PPTases, corresponding to an activator of surfactin production in Bacillus subtilis, are responsible for modifying type I polyketide and nonribosomal peptide synthases of prokaryotes. Sfp-type PPTases are responsible for the activation of a variety of pathogen-associated virulence factors. Among these compounds are toxins such as mycolactone from Mycobacterium ulcerans, siderophores such as vibriobactin from Vibrio cholerae or mycobactin from Mycobacterium tuberculosis, as well as the mycolic acids which form the waxy cell wall of Mycobacteria. The biosyntheses of these natural products are considered attractive targets for drug design.
# In search of small molecule Sfp-PPTase inhibitors, a fluorescence quenching assay was developed for detection of Bacillus subtilis Sfp-PPTase enzymatic activity in a miniaturized high-throughput format. The consensus ybbr acceptor peptide […] was N-terminally labeled with Black Hole Quencher-2 (BHQ-2) and used in combination with rhodamine-labeled coenzyme A as a co-substrate.
# Inhibition of Sfp-PPTase was detected by recording the fluorescence intensity change over a 30-minute reaction period at a 525 nm excitation and 598 nm emission. Reagents were supplied by Michael Burkart and Timothy Foley, University of California at San Diego.
# This BioAssay deposition is for validation of the developed Sfp-PPtase assay.
# Assay Buffer: 50 mM Hepes-Na pH 7.6, 10 mM MgCl2, 0.01% Nonidet P-40, and 0.01% BSA.
# 3 uL of Sfp-PPTase enzyme (final concentration 15 nM) and 1 uL of substrate mixture (final concentration for rhodamine-CoA and BHQ-2-YbbR 5 uM and 12.5 uM, respectively) dispensed in columns 1, 2, 5 - 48. Columns 1 and 2 used to generate neutral control (uninhibited reaction)
# Three uL of reagents, consisting of buffer (in columns 3 and 4 as negative control) and Sfp-PPTase (in columns 1, 2, 5 - 48) were dispensed into 1,536-well Greiner black solid bottom plate. Compounds (23 nL) were transferred via Kalypsys pintool equipped with 1,536-pin array. The plate was incubated for 15 min at room temperature, followed by the addition of 1 uL substrate to start the reaction. The plate was then centrifuged at 1000 rpm for 15 seconds, and the fluorescence intensity recorded on a ViewLux High-throughput CCD imager (Perkin-Elmer) using standard BODIPY optics (525 nm excitation and 598 nm emission). The plate was then incubated for 30 minutes, and a second read on the ViewLux was performed. The fluorescence intensity difference over the 30-minute period was used to calculate the respective reaction rate for each well.
# Potency is read from the fitted curve at half-maximal effect.
SMILES,Potency,"largest response in the series, negative = inhibition"
CC(C)c1ccc(O)c(CN2CCN(c3ccccc3)CC2)c1,,7.52% (inactive)
CC(=NC1CCN(Cc2ccccc2)CC1)c1c(O)n(C)c(=O)n(C)c1=O,,8.13% (inactive)
CN1CCC(N(C)Cc2cccnc2)CC1,89.1 µM (active),
CO[C@H]1[C@@H](O)[C@@H](C)O[C@H](O[C@H]2[C@H](Oc3cccc4c(O)c5c(=O)oc6ccc(C)c7c(=O)oc(c34)c5c67)O[C@H](C)[C@H](O)[C@@H]2O)[C@@H]1O,,-22.5% (inactive)
CC(C)(C)c1ccc(CN2C(=O)CN=C(c3ccccc3)c3ccccc32)cc1,,-3.66% (inactive)
CCCCCCCCCCCCCC(=O)O[C@@H]1[C@@H](C)[C@@]2(O)[C@@H](C=C(CO)C[C@]3(O)C(=O)C(C)=C[C@@H]23)[C@@H]2C(C)(C)[C@]12OC(C)=O,,9.82% (inactive)
CCCCCCCCc1[se]c2ccccc2c1Br,,14.5% (inactive)
CN(C)C(=O)Oc1cc(OC(=O)N(C)C)cc(C(O)CNC(C)(C)C)c1 (stereo not drawn),,2.1% (inactive)
COc1ccc(CCn2c(O)c(C=NC3CC3)c(=O)[nH]c2=O)cc1OC,,12.3% (inactive)
O=C1NC(=O)C(C/C=C/c2ccccc2)C(=O)N1,70.8 µM (active),
Cc1cc(C)cc(NC(=S)NC2CC3CCCC(C2)N3Cc2cccs2)c1 (stereo not drawn),,14.7% (inactive)
CC(C)(C)c1ccc(OC(=O)N2CCCCC2)cc1,,-1.08% (inactive)
COC([CH2][Hg])CNC(=O)c1ccccc1OCC(=O)O (stereo not drawn),0.398 µM (active),
CC1=CC(=O)C2=C(C)C[C@H](O)[C@H]3[C@H](C)C(=O)O[C@@H]3C12 (stereo partly drawn),,33% (inactive)
BrC1C(Br)C(Br)C(Br)C(Br)C1Br (stereo not drawn),79.4 µM (active),
CC(=C1C(=O)c2ccccc2C1=O)N1CCN(CCN=Cc2c(O)n(C)c(=O)n(C)c2=O)CC1,,10.2% (inactive)
CCC(=O)CC(c1ccc([N+](=O)[O-])cc1)c1c(O)c2ccccc2oc1=O (stereo not drawn),,6.92% (inactive)
CCC(C)C(=O)O[C@@H]1C[C@@]2(C)C(c3ccoc3)OC(=O)CC23OC2(C)O[C@@]14[C@@]1(C)C(CC(=O)OC)C5(C)CC1(O)C(O)(C5OC(=O)C1(C)OC1C)C(OC(C)=O)[C@@]34O2 (stereo partly drawn),,3.31% (inactive)
CN(C)P(=S)(Nc1ccccc1)C(Cl)(Cl)Cl (stereo not drawn),,10.7% (inactive)
COC1CC(OC2CC[C@@]3(C=O)C4CC[C@]5(C)C(C6=CC(=O)OC6)CC[C@@]5(O)C4CC[C@]3(O)C2)OC(C)C1O (stereo partly drawn),,2.96% (inactive)
COc1ccc(C2Oc3c(I)c(OC)cc(OC)c3CC2O)cc1OC (stereo not drawn),,-16.3% (inactive)

SMILES,Potency,"largest response in the series, negative = inhibition"
CC(C)(Cc1c[nH]c2ccc(Cl)cc12)NCCOc1ccccc1OCC1CC1,35.5 µM (active),-25.3% (inactive)
c1csc(CN2CC3(CCNCC3)C2)n1,,12.2% (inactive)
CCN1C[C@]2(C)CC[C@H](O)[C@@]34[C@@H]5CC6[C@@H](OC)C[C@@](O)([C@@H]5[C@@H]6O)[C@H](C[C@@H]23)[C@H]14,,12.6% (inactive)
Fc1cccc(F)c1CN1CCN(Cc2c(F)cccc2F)CC1,,16% (inactive)
CN(C)CC1CCCCC1=O (stereo not drawn),,9.1% (inactive)
COC(=O)N1C(c2ccccc2)C1c1ccccc1 (stereo not drawn),,17.3% (inactive)
COc1cc(-n2c(=S)[nH]c3ccc(C)cc3c2=O)c(Cl)cc1Cl,,4.46% (inactive)
O=C(OCC1O[C@@H](OC(=O)c2cc(O)c(O)c(O)c2)[C@@H](OC(=O)c2cc(O)c(O)c(O)c2)[C@@H](OC(=O)c2cc(O)c(O)c(O)c2)[C@@H]1OC(=O)c1cc(O)c(O)c(O)c1)c1cc(O)c(O)c(O)c1 (stereo partly drawn),25.1 µM (active),
CC(C)(O)c1[se]c2ccccc2c1I,,-14.3% (inactive)
NC[C@H](O)c1ccc(O)cc1,,5.47% (inactive)
Cc1ccc2c(c1)=C/C(=C\c1c(O)[nH]c(=O)[nH]c1=O)C(=O)N=2,28.2 µM (active),
C=CCSSCC=C,,-26.6% (inactive)
CNC(C)[C@@H](O)c1ccccc1 (stereo partly drawn),,20.7% (inactive)
C[C@@]12CCC3C(CC[C@@H]4CC(O)CC[C@@]34C)C1CCC2O (stereo partly drawn),,7.22% (inactive)
O=C(O)CCn1cc(C=C2C(=O)NC(=S)NC2=O)c(-c2cccc(Br)c2)n1,25.1 µM (active),
CN1C2CC3CC1C(O3)C2O (stereo not drawn),,-0.102% (inactive)
N[C@H](Cc1o[nH]c(=O)c1Cl)C(=O)O,79.4 µM (active),
CN(C)/C=C(\C=[N+](C)C)c1[nH]ncc1[N+](=O)[O-],,0.787% (inactive)
CN(C)C[C@H]1CCCC[C@]1(O)c1cccc(O)c1,,5.94% (inactive)
C/C=C1\C2C=C(C)CC1(N)c1ccc(=O)[nH]c1C2 (stereo not drawn),,24.3% (inactive)
CC1CCCCN1Cc1cccnc1 (stereo not drawn),,-23.2% (inactive)

# Source: PubChem BioAssay AID1490 (National Center for Advancing Translational Sciences (NCATS), 2009)
